# Source: PubChem BioAssay
# A selection: hits, their analogues and other compounds. The true share with any hit is near 3.1%.
# mIDH1 inhibitor – qHTS for Inhibitors of mutant isocitrate dehydrogenase 1 (IDH1): qHTS; Isocitrate dehydrogenase [NADP] cytoplasmic (Homo sapiens), O75874; IDH1-R132H enzyme, NADPH consumption, diaphorase/resazurin fluorescence; Potency, µM (top dose mostly 76.6 µM), for the others: at the highest dose activity change, negative = inhibition, actives largely listed as inhibitors; actives 0.093% (n = 390,000); also: % is scaled to controls: 0 for no effect and ±100 for the full control effect; nearly all actives have a fitted effect of over 65% in size
# Target sequence (O75874 whole entry R132H, stated change not applied): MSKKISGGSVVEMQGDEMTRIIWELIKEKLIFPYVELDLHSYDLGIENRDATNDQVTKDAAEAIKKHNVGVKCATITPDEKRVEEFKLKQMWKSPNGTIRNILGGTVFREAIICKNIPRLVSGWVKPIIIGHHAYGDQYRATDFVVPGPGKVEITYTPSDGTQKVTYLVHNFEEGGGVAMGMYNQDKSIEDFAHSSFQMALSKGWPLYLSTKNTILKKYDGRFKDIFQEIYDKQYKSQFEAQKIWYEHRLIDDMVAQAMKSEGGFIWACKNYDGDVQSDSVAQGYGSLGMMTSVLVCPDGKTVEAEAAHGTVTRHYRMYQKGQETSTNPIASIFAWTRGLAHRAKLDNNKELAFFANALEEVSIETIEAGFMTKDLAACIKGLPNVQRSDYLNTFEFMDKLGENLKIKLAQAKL
#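 IDH1-R132H (0.5 ug/mL dispensed) in pH 7.5 Tris buffer was preincubated 30 min with compound, then given a substrate mix of 0.016 mM NADPH and 2 mM alpha-KG for 80 min at room temperature; remaining NADPH was read by diaphorase/resazurin fluorescence.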
# TrxR1 substrate – qHTS Assay for Substrates of Mammalian Selenoprotein Thioredoxin Reductase 1 (TrxR1): qHTS | Thioredoxin reductase 1, cytoplasmic (Rattus norvegicus), O89049 | purified TrxR1 substrate turnover, NADPH consumption readout | Potency, µM (top dose mostly 114 µM), for inactives: at the top dose activity change, negative = substrate turnover | actives 0.01% (n = 390,000); also: % is scaled to controls: 0 for no effect and ±100 for the full control effect; nearly all actives have a fitted effect of over 50% in size
#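 Rat TrxR1, dispensed at 90 nM, was prereduced with 400 uM NADPH (final) for 5 min at ~22 deg C, then incubated with compound 15 min before 400 uM selenite. A first-read NADPH fluorescence drop versus no-compound background flagged substrates.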
# Mito fusion act – qHTS Assay for Small Molecule Inhibitors of Mitochondrial Division or Activators of Mitochondrial Fusion; Potency, µM (titrated, usually from 46.1 µM), for inactives: top-dose growth rescue (activation), most hits filed as activators; actives 0.23% (n = 320,000); S. cerevisiae fusion-defective mutant growth rescue, CellTiterGlo 48 h; also: % of control where 0% means no effect; nearly all actives have a fitted effect of over 45% in size
#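 Growth-rescue viability read-out: after 48 h at the non-permissive 37C in glycerol/ethanol YPEG, yeast mitochondrial fusion mutants are measured by CellTiterGlo luminescence; compounds (23 nl pinned per well) restoring growth score as division inhibitors or fusion activators.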
# TrxR1 inh – qHTS Assay for Inhibitors of Mammalian Selenoprotein Thioredoxin Reductase 1 (TrxR1): qHTS. Potency, µM (titrated, usually from 114 µM), for inactives: top-dose activity change, negative = inhibition, hits mostly inhibitors. Thioredoxin reductase 1, cytoplasmic (Rattus norvegicus), O89049. actives 1% (n = 390,000). AID 588453, 2011. recombinant rTrxR1, NADPH fluorescence consumption, selenite substrate; also: % is scaled to controls: 0 for no effect and ±100 for the full control effect; nearly all actives have a fitted effect of over 65% in size
#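 Rat TrxR1 (90 nM in the dispensed reagent) was pre-reduced with 400 uM NADPH for 5 min at room temperature, then incubated with compound for 15 min. After 400 uM selenite was added, NADPH fluorescence (Ex 340/Em 450 nm) was followed for 8 min.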
# A549 tox – Nrf2 qHTS screen for inhibitors: counterscreen for cytotoxicity; A549 ARE-Fluc cells, CellTiter-Fluor viability, 18-24 h; Potency, µM (top dose mostly 46 µM), without a hit: at the top dose activity change, negative = cytotoxicity, usual class: inhibitors; actives 0.16% (n = 390,000); AID 504648, 2011; also: % is scaled to controls: 0 for no effect and ±100 for the full control effect
#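 A549 ARE-Fluc cells in 5% FBS OPTI-MEM, 5000 cells/well, rested 2 h then exposed to compounds in concentration-response for 18-24 h at 37 °C. Viability by CellTiter-Fluor fluorescence (Ex 405/Em 525) after 30 min; luciferase luminescence (BugLite, 15 min, RT) read afterwards.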
# Nrf2 inh – Nrf2 qHTS screen for inhibitors | A549 ARE-Fluc reporter, luciferase luminescence, 18-24 h | Potency, µM (doses to about 46 µM), without a hit: top-dose activity change, negative = inhibition, actives largely listed as inhibitors | actives 2.1% (n = 360,000); also: % is scaled to controls: 0 for no effect and ±100 for the full control effect; nearly all actives have a fitted effect of over 60% in size
#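 Nrf2 activity is the BugLite luminescence, read 15 min after reagent at room temperature, following CellTiter-Fluor cytotoxicity readout (30 min, 37C). Compound titrations were applied for 18-24 h to 5000 A549 ARE_Fluc cells/well in 5% FBS OPTI-MEM.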
# Active calls of the source: *; u = inconclusive; x = not tested or not shown; ! = not confirmed by another sample; [ ] = dose if it differs, or a comment. Calls follow the shape of the dose curve; as a rule, active = well fitted curve in the direction sought with a large enough effect; inconclusive = small, poorly fitted or top-dose-only effect, or another doubt; inactive = no such curve, though single readings can be large; an effect the other way counts as inactive or inconclusive. Potency is read from the fitted curve at half-maximal effect.
SMILES,mIDH1 inhibitor,TrxR1 substrate,Mito fusion act,TrxR1 inh,A549 tox,Nrf2 inh
CCc1nonc1NC(=O)COc1cc(C)c(Cl)c(C)c1,3.4%,15.0%,11.2µM*,52.2%,0.5%,6.2%
O=C1CN(S(=O)(=O)c2ccc3c(c2)OCCO3)CCN1S(=O)(=O)c1c(F)cccc1F,x,x,x,x,-4.8%,17.0%
Cc1ccc(NC(=S)N/C(=N/S(=O)(=O)c2ccccc2)c2ccccc2)cc1,0.3%,-9.2%,2.7%,6.31µM*,1.3%,u
CCOc1ccc(C2Nc3cccc4cccc(c34)N2)cc1OC,10.3%,1.1%,5.2%,28.2µM*,2.9%,3.3%
O=C1C(Cl)=C(NCCN2CCCCC2)C(=O)c2ccccc21,9.9%,4.5%,-4.2%,11.2µM*,u,u
CC1=CC(=O)N(c2cccc(C(F)(F)F)c2)C1c1ccc(Cl)cc1 (centres undefined),1.2%,-4.8%,-14.9%,2.2%,u,23.1µM*
CCOc1ccc(CN(C)C(=O)c2ccc3c(c2)NC(=O)C(C)S3)cc1OC (centres undefined),-7.0%,2.3%,-4.1%,24.8%,-18.6%,16.4µM*
O=C(Nc1ccc(C(F)(F)F)cc1)c1csc(-c2ccncc2)n1,12.3%,3.0%[57.1 µM],23.6%,13.5%[11.4 µM],-10.6%,18.4µM*
CCCCCCCCCCCCCCCC[n+]1ccc(/C=C/c2c[nH]c3ccccc23)c2ccccc21,x,-6.2%,x,u,x,x
Cc1ccc2c(/C=C/c3c[nH]c4ccccc34)ccnc2c1C,x,2.6%,x,19.5%,x,x
Cc1ccc(C)c(N2CCN(C(=O)c3ccc(CS(=O)Cc4ccc(Cl)cc4)o3)CC2)c1 (centres undefined),4.8%,-4.7%,-8.9%,1.2%,u,20.6µM*
CN1C(C(=O)NC(C)(C)C)=CC(c2ccc3c(c2)OCO3)=NS1(=O)=O,13.0%,-1.8%,x,2.6%,7.8%,14.9%
Cc1cc(C)cc(NC(=O)Nc2cccnc2)c1,8.8%,1.3%,29.3%,13.5%,1.1%,8.0%
COc1ccc(-c2noc(CCCC(=O)NC3CCCC3)n2)cc1,0.1%,0.8%,8.5%,18.7%,u,11.6µM*
COc1ccc(-c2nc(-c3ccccc3)c(-c3cc([N+](=O)[O-])ccc3C)[nH]2)cc1OC,-1.7%,5.8%[57.1 µM],19.4%,12.8%[57.1 µM],-15.6%,u
S=C(S)OC1CC2CC1C1CCCC21 (centres undefined),-12.5%,0.0%,18.4µM*,u,0.8%,-9.3%
CC(=O)N1CCc2cc(Br)cc(S(=O)(=O)N3CCC(C(=O)Nc4cccc(C)c4C)CC3)c21,-7.9%,3.6%,x,8.5%,-2.6%,-25.2%
COC(=O)C1=C(C)N(c2ccc(OC)c(OC)c2)C(=O)/C1=C\c1ccco1,0.4%,-0.3%,-4.3%,28.2µM*,-19.3%,-14.1%
O=c1c2ccccc2nc(COc2ccccc2)n1/N=C/c1ccc(O)cc1O,-3.4%,1.0%,3.7%,8.1%,-10.1%,25.9µM*
Cc1cc[n+](Cc2ccc([N+](=O)[O-])cc2)cc1,2.7%,6.6%[57.1 µM],-2.9%,20.5%[57.1 µM],-8.8%,u
O=C(O)c1cc2ccccc2c2cc(Br)ccc12,-1.7%,5.0%[57.1 µM],11.2µM*,9.7%[2.29 µM],-3.7%,-23.3%
O=C(c1ccc(Br)s1)N1CCN(c2ccccn2)CC1,5.5%,-2.7%[57.1 µM],4.8%,4.3%[57.1 µM],9.3%,u
CCN(CC)c1nn2c(=O)c(C(=O)NCCc3cccc(C)c3)cnc2s1,12.3%,32.7%[57.1 µM],x,17.6%[57.1 µM],1.0%,-7.9%
COc1ccc(NC(=O)c2cccs2)cn1,-0.5%,4.2%,-0.1%,22.1%,0.5%,u
O=C(/C=C/c1ccco1)NCCc1ccc(F)cc1,0.0%,4.4%,3.0%,44.7µM*,-11.9%,u
SMILES,mIDH1 inhibitor,TrxR1 substrate,Mito fusion act,TrxR1 inh,A549 tox,Nrf2 inh
Cc1cc(C=Nc2ccc(/C=C/c3ccnc4ccccc34)cc2)ccc1N(C)C,x,-9.7%,x,-4.5%,x,x
COc1ccc2oc(-c3ccc(NC(=O)c4ccc(N5CCOCC5)c([N+](=O)[O-])c4)cc3)nc2c1,4.6%,-12.5%,-2.2%,-11.3%,-11.2%,-24.3%
OCc1ccc(-c2nn(Cc3ccccc3)c3ccccc23)o1,-0.9%,10.2%[57.1 µM],20.6µM*!,u,-5.9%,2.5%
C[C@@H]1CN([C@H](C)CO)C(=O)c2cc(NC(=O)c3ccncc3)ccc2O[C@@H]1CN(C)C(=O)Nc1ccccc1,1.9%,0.7%,x,70.8µM*,-0.1%,3.1%
CN(C)S(=O)(=O)c1ccc(NC(=O)CSc2nc3ccccc3n2-c2ccccc2)cc1,8.1%,10.9%[57.1 µM],12.7%,15.3%[57.1 µM],0.8%,20.6µM*
CC1=NNC(=O)/C1=C\c1cn(-c2ccccc2)nc1-c1ccc(Cl)cc1,u,-10.2%,-15.8%,-14.9%,20.6µM*,13µM*
CCn1c(N2CCN(C(=S)Nc3ccc(OC)cc3)CC2)nc2ccccc21,-7.0%,-0.1%,-9.3%,8.7%,-9.3%,16.4µM*
CCCc1nnc(NC(=O)CCC(=O)N2CCN(Cc3cc(F)ccc3OC)CC2)s1,2.6%,-4.9%,-0.8%,5.1%,-11.4%,-20.3%
CCOC(=O)c1ccc(NC(=O)CCn2c(=O)c3cccn3c3ccccc32)cc1,13.1%,1.5%,x,16.2%,0.5%,u
CC1(C)CC(=O)c2cc(C(=O)Nc3ccccc3)c(=O)[nH]c2C1,x,-1.2%,x,3.3%,x,x
COc1nc(-c2ccccc2)nc(C)c1CC(=O)O,6.5%,1.8%[57.1 µM],6.31µM*,21.8%[57.1 µM],1.9%,-8.4%
Oc1ccc(/C=N/Nc2nc(-c3ccc(Cl)cc3)cc(C(F)(F)F)n2)cc1,-9.8%,-11.9%,16.9%,1.0%,u,16.4µM*
COc1ccc(CNC(=O)C2=C(C)C(=O)OC23CCCCC3)cc1OC,-4.1%,0.1%,x,14.5%,-2.4%,u
Cc1ccc(CNC(=O)c2ccc3nc4[nH]c5ccccc5c4nc3c2)cc1,x,x,4.9%,x,x,x
O=S1(=O)c2c(F)cccc2OC(COCc2ccccc2)CN1C1CCCC1 (centres undefined),-1.2%,2.3%,x,23.9%,1.6%,u
c1coc(CNc2nc(-c3cccs3)nc3ccccc23)c1,x,x,x,x,1.4%,u
